The whole screen tested about 16,000 compounds, of which about 5,700 (36%) were called active. Another 24% or so got no clear call; they are omitted. Calls come from the whole dose curve; as a rule, active = well fitted curve in the direction sought with a large enough effect; inconclusive = small, poorly fitted or top-dose-only effect, or effect the other way; inactive = no such curve, though single readings can be large or run the other way. The list shows a part of the results.
biological target: Cytochrome P450 1A2 (Homo sapiens) (UniProt P05177); experiment: Cytochrome panel assay with activity outcomes; settings: recombinant CYP, pro-luciferin dealkylation, luminescence, p450-cyp1a2; series mostly up to 57.1 µM; activity, negative = inhibition: at the top concentration
% is set by controls: 0 for no effect and ±100 for the full control effect.

Sequence of Cytochrome P450 1A2 (Homo sapiens) (P05177 whole entry, looked up): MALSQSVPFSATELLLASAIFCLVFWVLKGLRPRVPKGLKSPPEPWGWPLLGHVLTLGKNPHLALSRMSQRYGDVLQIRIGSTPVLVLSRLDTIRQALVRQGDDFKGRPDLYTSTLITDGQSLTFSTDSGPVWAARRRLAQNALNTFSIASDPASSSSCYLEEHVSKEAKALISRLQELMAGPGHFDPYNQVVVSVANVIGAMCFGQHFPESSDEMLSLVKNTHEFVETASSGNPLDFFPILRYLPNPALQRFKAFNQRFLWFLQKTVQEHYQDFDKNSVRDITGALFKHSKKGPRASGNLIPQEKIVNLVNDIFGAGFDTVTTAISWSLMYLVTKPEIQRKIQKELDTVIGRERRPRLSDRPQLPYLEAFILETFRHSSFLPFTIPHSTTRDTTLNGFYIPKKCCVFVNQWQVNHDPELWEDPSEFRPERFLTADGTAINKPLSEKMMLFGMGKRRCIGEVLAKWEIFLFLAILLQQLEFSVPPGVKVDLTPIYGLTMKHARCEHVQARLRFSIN

SMILES | activity, negative = inhibition | AC50
COc1ccc(Cc2ccccc2C(=O)O)c2ccccc12 | 2.81% [at 2.29 µM] (inactive) | –
CS(=O)(=O)Nc1cccc(-c2ccc3ncnc(N4CCOCC4)c3c2)c1 | – | 12.6 µM (active)
COc1ccc2cc3cc(C(=O)NCc4ccc5c(c4)OCO5)oc3nc2c1 | – | 0.316 µM (active)
O=C(Nc1nccs1)c1sc2cc(Cl)ccc2c1Cl | – | 0.112 µM (active)
Cc1cc(C)c(-c2noc(C(=O)OC(C)(C)C)c2C(=O)OC(C)(C)C)c(C)c1 | -10.5% (inactive) | –
COC(=O)Nc1nc2ccc(C(=O)c3cccs3)cc2[nH]1 | – | 0.794 µM (active)
Cc1cnc(C(=O)OCC(=O)NC(C)C)cn1 | -22.1% (inactive) | –
O=C(O)Cc1cc2ccccc2nc1C(=O)O | -19.6% (inactive) | –
CN(C)c1ccc(/C=C2/C(=O)N(c3ccc([N+](=O)[O-])cc3)N=C2N2CCOCC2)cc1 | -19% (inactive) | –
Cc1ccc(N2C(=O)CC(c3ccsc3)C3=C2CC(C)(C)CC3=O)cc1 (stereo not drawn) | -0.626% (inactive) | –
CCNc1ncc2nc(C)c(=O)n(Cc3ccc(F)cc3)c2n1 | – | 1.58 µM (active)
CCC[C@@H]1C[C@@]1(CCC)C(NC(=O)c1ccccc1)c1cccc(Cl)c1 (stereo partly drawn) | -9.7% (inactive) | –
N#Cc1ccc(-c2ccc(F)cc2)nc1Sc1ccccc1 | – | 0.891 µM (active)
CC(=O)Nc1nnc(SCc2ccc(F)cc2)s1 | – | 10 µM (active)
CSc1nc(-c2ccc(C)cc2)nc(C(Cl)Cl)n1 | – | 1.41 µM (active)
CC(C)(C)CC(C)(C)c1ccc(O)c(C[N+](C)(C)[O-])c1 | -17.9% [at 2.29 µM] (inactive) | –
CC(C)C(O)(C(C)C)C(C)C | -8.65% [at 11.4 µM] (inactive) | –
Cn1ncc([N+](=O)[O-])c1C(=O)N1CCOCC1 | 10.7% (inactive) | –
Cc1ccc(S(=O)(=O)N(CCCN2CCCC2=O)Cc2cc3c(C)ccc(C)c3[nH]c2=O)cc1 | -21% (inactive) | –
CC(=O)OC[C@H]1O[C@@H](O/N=C(\C)CCN2CCCc3nc(C)c(C)cc32)[C@H](OC(C)=O)[C@@H](OC(C)=O)[C@H]1OC(C)=O | 0.931% [at 11.4 µM] (inactive) | –
O=C1[C@@H]2[C@H]3[C@H](O)[C@H](O)C/C(=N/OCc4ccccc4)[C@@H]3CC[C@H]2C(=O)N1c1ccc(F)cc1F | 4.37% [at 11.4 µM] (inactive) | –
CC(C)c1ccc(/C=C2\C=C(c3ccc4ccccc4c3)OC2=O)cc1 | -24.7% [at 2.29 µM] (inactive) | –
COc1ccc(NC(=O)N2CCC3(CC2)CCN(C(=O)c2cccn2C)CC3)cc1 | -8.9% (inactive) | –

SMILES | activity, negative = inhibition | AC50
COc1ccc(CNc2nc(-c3c(C)noc3C)nc3ccccc23)c(OC)c1 | – | 0.794 µM (active)
O=C(Nc1cccc(F)c1)Nc1ccccn1 | – | 2 µM (active)
O=C(Nc1ccc(Cl)cc1Cl)c1cccc(N2C(=O)C=CC2=O)c1 | – | 12.6 µM (active)
COc1ccc(-c2nnc(-c3cccnc3)o2)cc1 | – | 12.6 µM (active)
O=C(O)[C@H]1C[C@H](C(=O)O)N1 | – | inactive
CC(=O)N1CCC2(CCN(Cc3ccccc3)CC2)CC1 | -1.26% (inactive) | –
Cc1ccc(-c2nc(-c3nccc4ccccc34)oc2-c2ccccc2)cc1 | – | 2.51 µM (active)
C/C(=C\C1CCCCC1)C(NC(=O)c1ccc(C(F)(F)F)cc1)c1ccc(-c2ccccc2)cc1 (stereo not drawn) | 4.8% (inactive) | –
CN1Cc2c(C(=O)OC(C)(C)C)ncn2-c2ccsc2C1=O | – | 15.8 µM (active)
COc1ccccc1NC(=O)CN1CCC(C(=O)c2ccc(F)cc2)CC1 | -9.19% (inactive) | –
C[C@@H]1O[C@H](O[C@@H]2[C@@H](Oc3cc(O)c4c(c3)O[C@H](c3ccc(O)cc3)CC4=O)O[C@@H](CO)[C@@H](O)[C@H]2O)[C@@H](O)[C@H](O)[C@@H]1O | -11.8% [at 25.6 µM] (inactive) | –
Cc1sc(NC(=O)C(C)C)c(C(=O)Nc2ccccc2)c1C | – | 1.26 µM (active)
CC1(C)OCC([C@H](O)C2=CCCCC2=O)CO1 | -1.5% [at 11.4 µM] (inactive) | –
CC1(C)O[C@H]2[C@@H](O1)[C@@H](On1nnc3ccc(Cl)cc31)O[C@@H]2[C@@H]1COC(C)(C)O1 | -10.9% [at 2.29 µM] (inactive) | –
CO[C@@H]1COC(=O)C/C=C\[C@@H](C)COC(=O)[C@H](COCc2ccccc2)NC(=O)C/C=C\[C@H]1C | -7.1% [at 11.4 µM] (inactive) | –
COC(=O)COc1cccc(NC(=O)c2ccc(C)cc2)c1 | – | 7.94 µM (active)
COC(=O)[C@@]1(Cc2ccc(OC)cc2)[C@H]2c3cc(C(=O)N4CCCC4)n(CCc4c[nH]c5ccc(O)cc45)c3C[C@H]2CN1C(=O)c1ccccc1 | -16.3% (inactive) | –
COC(=O)c1ccc(C2C(Oc3ccccc3)C(=O)N2CCc2ccc(OC)c(OC)c2)cc1 (stereo not drawn) | 4.21% (inactive) | –
CCCCNC(=O)C1CC(=O)N(CCC(C)C)C1 (stereo not drawn) | -12.7% (inactive) | –
CC1CCN(CCCCOc2ccccc2[N+](=O)[O-])CC1 | -15.7% (inactive) | –
COc1ccc(CCN(C(=O)C(F)(F)F)C(C(=O)NC2CCCC2)c2cccs2)cc1 (stereo not drawn) | – | 12.6 µM (active)
Cc1cc(C)cc(NC(=O)N2CCCC2C(=O)Nc2ccc(-n3cnnn3)c(C)c2)c1 (stereo not drawn) | -14.1% (inactive) | –
O=C(O)/C=C\C(=O)Nc1ccccn1 | -5.8% [at 11.4 µM] (inactive) | –

SMILES | activity, negative = inhibition | AC50
Cc1[nH]c2ccccc2c1-c1cc(-c2cc(-c3c(C)[nH]c4ccccc34)on2)no1 | – | 0.398 µM (active)
Cc1ccc(C2=C(Cl)C(=O)C(c3ccc(C)cc3)=C(Cl)C2=O)cc1 | -16.9% [at 2.29 µM] (inactive) | –
CCOc1ccc(-c2nnc3n2N=C(c2ccc(OC)cc2)CS3)cc1 | – | 3.55 µM (active)
N#Cc1ccccc1-c1cncnc1NCc1cccnc1 | – | 0.0631 µM (active)
COCC(=O)Nc1c(I)c(C(=O)NC[C@@H](O)CO)c(I)c(C(=O)N(C)C[C@@H](O)CO)c1I | 0.0909% [at 25.6 µM] (inactive) | –
CC(NC(=O)CN1CCCC1)C12CC3CC(CC(C3)C1)C2 (stereo not drawn) | -12.1% (inactive) | –
Cc1ccc(-n2ncc3c(=O)n(CC(=O)NCC4CCCO4)cnc32)cc1 (stereo not drawn) | -21.7% (inactive) | –
O=C(OC1CCN(c2ccc([N+](=O)[O-])cc2)CC1)c1ccccc1 | -6.58% (inactive) | –
COc1ccc2nc(NC(=O)CSc3nnc(C)s3)sc2c1 | – | 2.82 µM (active)
CCOC(=O)c1cc(-c2ccccc2)sc1NC(=O)c1ccc(OC)cc1 | – | 8.91 µM (active)
CC(=O)[C@H]([C@@H](c1ccccc1)N1CCOCC1)N1CCOCC1 | 2.19% [at 11.4 µM] (inactive) | –
O=C(c1csnn1)N1CCC2(CCCN(c3ccccc3)C2)CC1 | -20.2% (inactive) | –
C[C@@H](/C=C\c1cccc(Oc2ccc(F)cc2)c1)N(O)C(N)=O | – | 0.158 µM (active)
O=C(/C=C\NCC(=O)c1ccccc1)c1ccccc1 | – | 5.01 µM (active)
COc1ccc(CN(CCC#N)C(=S)NC(=O)c2ccccc2)cc1 | – | 5.01 µM (active)
Cc1ccc(C(=O)CNc2nc3c(c(=O)[nH]c(=O)n3C)n2Cc2ccccc2)cc1 | -22.2% (inactive) | –
CC(NC(=O)Cc1ccc(F)cc1)c1ccccc1 (stereo not drawn) | -20.4% (inactive) | –
NC(=O)CNC(=O)[C@@H]1CC2(CC(c3ccc(Cl)cc3)=NO2)CN1C(=O)c1ccccc1 (stereo partly drawn) | – | inactive
c1ccc(Nc2ncnc3ccc(-c4cccnc4)cc23)cc1 | – | 0.0794 µM (active)
O=C(Oc1ccccc1)N1CCC2(CCCN(c3ccccn3)C2)CC1 | – | 20 µM (active)
Cn1c(CCN2CCCCC2)nc2cc([N+](=O)[O-])ccc21 | -14.1% (inactive) | –
CCCn1c2c(c(O)c(C(=O)NCc3ccccc3)c1=O)CCCC2 | – | 1.26 µM (active)

From PubChem BioAssay AID1851 (National Center for Advancing Translational Sciences (NCATS), 2009)
